# Data from publication PMC4336329 (PLoS ONE, 2015).
# About 2,200 (0.71%) of roughly 310,000 compounds showed an effect of 50% or more. The effect is printed as a negative number. What follows is part of a selection rich in strong results, with near analogues and random picks from the rest.
# Target: human ether-à-go-go-related gene (hERG) potassium channel (human, UniProt Q12809)
# Test: primary screen, population patch clamp on CHO cells stably expressing hERG; higher = less effect of the substance
# Chain of human ether-à-go-go-related gene (hERG) potassium channel (Q12809 whole entry, looked up): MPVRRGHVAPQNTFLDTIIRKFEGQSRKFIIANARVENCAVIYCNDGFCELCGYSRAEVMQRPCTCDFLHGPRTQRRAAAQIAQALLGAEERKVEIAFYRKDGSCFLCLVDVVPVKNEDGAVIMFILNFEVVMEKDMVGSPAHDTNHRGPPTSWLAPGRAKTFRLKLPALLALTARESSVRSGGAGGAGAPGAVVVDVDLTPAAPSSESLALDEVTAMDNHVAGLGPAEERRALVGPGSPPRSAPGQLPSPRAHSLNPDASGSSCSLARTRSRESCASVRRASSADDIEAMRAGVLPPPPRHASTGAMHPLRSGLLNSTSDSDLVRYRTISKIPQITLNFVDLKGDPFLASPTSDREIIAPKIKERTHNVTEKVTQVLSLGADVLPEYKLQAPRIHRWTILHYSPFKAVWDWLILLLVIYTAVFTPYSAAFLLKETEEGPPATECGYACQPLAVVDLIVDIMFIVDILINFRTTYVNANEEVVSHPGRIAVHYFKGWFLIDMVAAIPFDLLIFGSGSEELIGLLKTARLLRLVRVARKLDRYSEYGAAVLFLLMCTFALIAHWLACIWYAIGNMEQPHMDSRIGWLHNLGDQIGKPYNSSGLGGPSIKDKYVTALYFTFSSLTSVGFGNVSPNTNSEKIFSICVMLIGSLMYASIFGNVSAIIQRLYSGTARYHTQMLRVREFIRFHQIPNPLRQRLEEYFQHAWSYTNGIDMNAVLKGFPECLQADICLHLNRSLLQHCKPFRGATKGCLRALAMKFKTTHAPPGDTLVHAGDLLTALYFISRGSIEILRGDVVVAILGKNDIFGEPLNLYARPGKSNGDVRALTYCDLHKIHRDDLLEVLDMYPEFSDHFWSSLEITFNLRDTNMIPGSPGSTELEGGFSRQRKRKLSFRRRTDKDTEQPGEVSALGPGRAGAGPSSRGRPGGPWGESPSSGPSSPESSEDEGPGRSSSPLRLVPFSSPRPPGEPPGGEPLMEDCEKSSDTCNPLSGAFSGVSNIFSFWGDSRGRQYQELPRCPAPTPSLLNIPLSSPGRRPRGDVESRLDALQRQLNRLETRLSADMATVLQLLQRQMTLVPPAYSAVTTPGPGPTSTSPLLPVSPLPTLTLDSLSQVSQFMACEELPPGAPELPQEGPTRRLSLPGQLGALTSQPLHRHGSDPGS
row,Compound,"hERG current change (%, negative = inhibition) at 1uM"
1,Cc1ccc([C@H]2C(C#N)=C(N)Oc3cc(C)oc(=O)c32)o1,12.8%
2,COc1ccc(/C=N/NC(=O)c2ccccc2F)cc1CN1CCN(c2ccc(F)cc2)CC1,-64.4%
3,Cc1ccc(C)c(OCC(O)CN2CCc3ccccc3C2)c1C.Cl (stereo not drawn),-56.1%
4,CCS(=O)(=O)N1CCN(c2ccnc3cc(Cl)ccc23)CC1,-67.4%
5,Cc1cccc(Cn2c(=O)n(CCCC(=O)NCc3ccco3)c(=O)c3ccccc32)c1,-4.67%
6,Cc1ccc(S(=O)(=O)N2c3ccccc3-c3c(ssc3=S)C2(C)C)cc1,-1.68%
7,COc1ccc(-c2nc(-c3cccs3)c(-c3cccs3)[nH]2)cc1OC,20.3%
8,O=C(NCCc1nc2ccccc2[nH]1)/C(=C/c1ccc2c(c1)OCO2)NC(=O)c1ccccc1Cl,-49.9%
9,CCc1cccc(NC(=O)C2CCCN(S(=O)(=O)c3ccc4[nH]c(=O)ccc4c3)C2)c1 (stereo not drawn),-0.861%
10,CC(=O)OC1CC[C@]2(C#N)[C@H]3CC[C@]4(C)[C@H](C5C=CC(=O)O5)CCC4(O)C3CCC2(O)C1 (stereo partly drawn),12.9%
11,Cc1oc(-c2ccccc2F)nc1CN1CCC(C(=O)NC2CC2)CC1,0.032%
12,CN1CCN(c2nc(-c3ccc(Cl)cc3Cl)nc3ccccc23)CC1,-58.1%
13,CCOC(=O)C1(CCOc2ccccc2)CCN(Cc2cnc(SC)nc2)CC1,-28.4%
14,O=C(COc1ccccc1)NC1CCN(Cc2ccccc2)CC1,-8.39%
15,Cc1ccc(-c2nnc3n2CCCCC3)cc1,0.609%
16,CCN1CCN(C(=O)COc2ccc(S(=O)(=O)Nc3ccc(Cl)cc3)cc2)CC1,12.1%
17,Cc1ccccc1S(=O)Cc1ccc(C(=O)NCCN2CCOCC2)o1 (stereo not drawn),25.5%
18,CCn1c(SCC(=O)Nc2ccccc2OC)nc(O)cc1=O,10%
19,CC1(C)CC(=O)C(C=NCCN2CCN(CC(=O)Nc3ccc(Cl)cc3)CC2)=C(O)C1,2.52%
20,O=P1(Nn2cnnc2)C=C(c2ccccc2)OC(c2ccccc2)=C1,-9.39%
21,CCCCNc1ncnc2sc3c(c12)CCN(CCC)C3,-80.9%
22,CCOc1cccc(NC(=O)C2CC(=O)N(C)C(=Nc3cccc(F)c3)S2)c1 (stereo not drawn),9.17%
23,O=C(c1cc2ccccc2[nH]1)N(Cc1cccnc1)CC1CCCN(C2CCCCC2)C1 (stereo not drawn),-49.6%

row,Compound,"hERG current change (%, negative = inhibition) at 1uM"
1,COc1ccc(CCN2C(=O)CSC2=S)cc1OC,11.5%
2,O=C(/C=C/c1ccccc1Cl)c1cccnc1,6.53%
3,O=C(N/C(=C/c1ccc(F)cc1)C(=O)N1CCCC1)c1ccccc1,25.3%
4,CCN(CC(=O)NCc1ccc(F)cc1)C(=O)Cc1ccc(OC)cc1,-37.8%
5,CC1CCN(CCc2nc3cc(NC(=O)COc4ccc([N+](=O)[O-])cc4)ccc3n2C)CC1,-2.45%
6,S=C(Nc1ccccc1Cl)N1CCC(c2ccccc2)C1 (stereo not drawn),-6.92%
7,Cc1ccccc1NC(=O)CSc1ccc2nnc(-c3ccccn3)n2n1,7.85%
8,COc1cccc(NC(=S)NNC(=O)Cn2nc(C(F)(F)F)cc2C)c1,9.84%
9,Cc1cccn2c(=O)c3cc(C#N)c(=O)n(CCCN4CCOCC4)c3nc12,-21.2%
10,Cc1nn(C)c(=O)c(N)c1-c1cc(-c2ccc(Cl)c(Cl)c2)n[nH]1,12.9%
11,CC1(c2ccc(OC(F)F)cc2)NC(=O)N(CC(=O)Nc2ccc(N3CCCCC3)cc2)C1=O (stereo not drawn),18%
12,CCOC(=O)/C(C#N)=N/Nc1ccccc1C#N,11.2%
13,COc1ccc(CC2(CO)CCN(Cc3cccc(OC)c3OC)CC2)cc1,-17.3%
14,CCOc1ccc(NS(=O)(=O)c2ccc3c(c2)N(C(C)=O)CCO3)cc1,17%
15,O=C(CN1CCCc2ccccc21)NCc1ccc2c(c1)OCO2,9.15%
16,O=C(NCCCn1cccn1)C1CCC(=O)N(Cc2ccccc2F)C1 (stereo not drawn),7.05%
17,COc1ccc(CCn2c(=N)c(C(=O)NCc3ccco3)cc3c(=O)n4cccc(C)c4nc32)cc1,-76.6%
18,COc1ccc(S(=O)(=O)N2CCCN(CC(=O)Nc3ccc4c(c3)OCO4)CC2)cc1,-15.1%
19,Clc1ccc2nc(C3CCN(Cc4nnnn4C4CCCCC4)CC3)[nH]c2c1,-16.2%
20,CCCSc1nc(C)c(C(C)=O)cc1C#N,7.88%
21,N=c1c(C(=O)NCC2CCCO2)cc2c(=O)n3ccccc3nc2n1Cc1ccc(F)cc1 (stereo not drawn),-82.7%
22,C=CCn1c(SCC(=O)N2CCN(c3ccc(F)cc3)CC2)nnc1-c1ccco1,-67%
23,Cn1c(N)c(C(=O)COC(=O)CCCOc2ccc(Cl)cc2Cl)c(=O)n(C)c1=O,16%

row,Compound,"hERG current change (%, negative = inhibition) at 1uM"
1,CN(C)C(=O)C1C2NC(=S)N(c3ccccc3)C1(C)Oc1ccccc12 (stereo not drawn),2.05%
2,CCOc1cc(NC(=O)c2ccccn2)c(OCC)cc1NC(=O)c1ccc(OC)cc1,3.95%
3,CC(=O)Nc1ccc(OC(=O)c2cc3cc(Br)cc(Br)c3oc2=O)cc1,5.16%
4,Cc1csc(N2CCCC2c2nc3cc(C(F)(F)F)ccc3n2CCOCCO)n1 (stereo not drawn),-62.8%
5,CCN1CCN(CCc2nc3cc([N+](=O)[O-])ccc3n2C)CC1,-1.88%
6,COC(=O)CN1C(=O)[C@H]2[C@@H](C3CC3)N3C(=O)CN(Cc4ccc(-c5ccccc5)cc4)C(=O)[C@@]3(Cc3ccccc3)[C@H]2C1=O,15.6%
7,Cc1cc2nnn(-c3nnc(-c4ccccc4)c4ccccc34)c2cc1C,5.53%
8,COCCCn1c(C(=O)NCCN2CCOCC2)cc2c(=O)n3cccc(C)c3nc21,6.14%
9,Cc1ccc(NS(=O)(=O)c2cccs2)cc1S(=O)(=O)N1CCCCCC1,16.5%
10,CN(C)Cc1c(O)ccc2occ(C(=O)c3ccccc3)c12,-16.4%
11,CC(C)(Oc1ccc(Cl)cc1)C(=O)N1CCN(c2ccccn2)CC1,-1.81%
12,CCOC(=O)c1c(CN(CC)CC)oc2ccc(OC)cc12,-25.8%
13,O=C1CC2(CCN(C(=O)C3CC(=O)N(c4ccc(F)cc4)C3)CC2)Oc2ccccc21 (stereo not drawn),-73.6%
14,COC(=O)c1ccccc1Nc1ccnc(Cl)n1,-6.9%
15,COCCNC(=O)c1ccccc1NC(=O)c1ccccc1N(C)S(=O)(=O)c1ccc(C)cc1,8.36%
16,COc1ccc(CNC(=O)C2CSC(c3ccc(OC)cc3)N2C(C)=O)cc1 (stereo not drawn),5.4%
17,S=C(N/N=C/c1ccco1)NC1CC2CCC1C2 (stereo not drawn),8.84%
18,O=C(Nc1c(C(=O)N2CCC(N3CCCCC3)CC2)oc2ccccc12)c1c(F)cccc1F,-5.22%
19,CC(Cc1ccccc1Sc1ccc(O)cc1)N(C)C.CCO.Cl (stereo not drawn),-73.1%
20,CCN1/C(=C\C=C\C2=[N+](CC)c3ccccc3C2(C)C)C(C)(C)c2ccccc21.[O-][Cl+3]([O-])([O-])[O-],-86.1%
21,C=CCc1ccc(OCC(O)CN2CCCCC2)c(OC)c1 (stereo not drawn),-16.5%
22,COCCn1ccc2c(OCC(=O)NCCc3ccccc3)cccc2c1=O,0.744%
23,COc1ccc(CCn2c(NCCCN3CCOCC3)nc3c2c(=O)[nH]c(=O)n3C)cc1,7.24%

row,Compound,"hERG current change (%, negative = inhibition) at 1uM"
1,COc1cccc(NC(=O)NC2(C(F)(F)F)Oc3ccccc3O2)c1,8.19%
2,COc1ccc(CCNC(=O)CC(c2ccccc2)c2cccc(C)c2O)cc1OC (stereo not drawn),6%
3,Cl.O=C1C2C3C=CC(C4CC34)C2C(=O)N1CCCCN1CCN(c2ccc(F)cc2)CC1 (stereo not drawn),-69.2%
4,Cc1ccc(Cn2c(SCCN3CCCCC3)nc3c2c(=O)n(C)c(=O)n3C)cc1,-67.1%
5,COc1cc(Cl)ccc1OCc1cc(C(=O)N(C)CC2CCCCO2)no1 (stereo not drawn),2.24%
6,CCN(C(=O)C1=COCCO1)c1nc2c(C)cccc2s1,0.721%
7,CCOc1ccc(N2CC(C(=O)N3CCc4ccccc4C3)CC2=O)cc1 (stereo not drawn),-67.1%
8,Cc1[nH]c(=O)[nH]c(=O)c1S(=O)(=O)Nc1cccc([N+](=O)[O-])c1C,11.5%
9,CC1=[N+]([O-])C2(N)CCc3nonc3C2(O)C1 (stereo not drawn),6.29%
10,CC1(C)CC(=O)CC2(C1)NCC(c1ccccc1)c1c2[nH]c2ccccc12.Cl (stereo not drawn),-83.4%
11,O=C(Nc1cc(Cl)cc(Cl)c1)c1cnn2cccnc12,16.2%
12,COc1ccccc1C(=O)NNC(=O)c1ccccc1,9.59%
13,CCOc1nc(-c2ccccc2)ccc1-c1noc(-c2cccnc2)n1,7.07%
14,CC1(C)Cc2c(cnn2-c2cccc(F)c2)C(NC(=O)c2ccc(=O)[nH]n2)C1 (stereo not drawn),-61.7%
15,CN(C)CCN=Cc1c(O)n(Cc2ccccc2)c(=O)c2ccccc12,-6.8%
16,CCn1cc(C(=O)NCC2CCCO2)c2cc(OC)c(OC)cc2c1=O (stereo not drawn),14.8%
17,O=C(NNS(=O)(=O)c1ccc(F)cc1)c1ccccc1O,13.6%
18,COc1ccccc1CNC(=O)C1CCN(S(=O)(=O)c2ccc3c(c2)OCCCO3)CC1,-1.02%
19,CCOC(=O)c1nn(-c2ccc(F)cc2)c(=O)cc1OCC(=O)Nc1ccc(OCC)cc1,10.8%
20,C1CCN(c2nc(N3CCCCC3)nc(N3CCNCC3)n2)CC1,2.68%
21,Cc1nc(NCc2ccco2)c2c3c(sc2n1)CCC3,2.14%
